Laboratory results as given in PubChem BioAssay (NCATS).
Where “and” joins values, the source holds several entries; their conditions need not be identical. Equal entries are not always repeated. Inconclusive results are not listed. Entries that show only a call come without a potency. A number with no mark means an inactive call. Calls of active or inactive are those of the source. The call rests on the fitted dose curve; in most records, active means well fitted curve in the direction sought with a large enough effect; inconclusive means small, poorly fitted or top-dose-only effect, or another doubt; inactive means no such curve, though single readings can be large; an effect the other way counts as inactive or inconclusive. Peptide text beside a SMILES is read from it. * marks the point of attachment. AFC = O=c1cc(C(F)(F)F)c2ccc(N*)cc2o1

Key:
[1] = target: Cellular tumor antigen p53 (Homo sapiens) (UniProt P04637); test: Primary qHTS for small molecule compounds that upregulate eGFP-tagged delta133p53alpha (in N-terminal) cells. (AID 2060322); settings: NCI-H358 eGFP-delta133p53alpha fluorescence, 24 h; activation: stronger effect = higher value; further: series mostly up to about 56 µM; nearly all actives have a fitted effect of over 75% in size
Chain of Cellular tumor antigen p53 (Homo sapiens) (P04637 whole entry, looked up): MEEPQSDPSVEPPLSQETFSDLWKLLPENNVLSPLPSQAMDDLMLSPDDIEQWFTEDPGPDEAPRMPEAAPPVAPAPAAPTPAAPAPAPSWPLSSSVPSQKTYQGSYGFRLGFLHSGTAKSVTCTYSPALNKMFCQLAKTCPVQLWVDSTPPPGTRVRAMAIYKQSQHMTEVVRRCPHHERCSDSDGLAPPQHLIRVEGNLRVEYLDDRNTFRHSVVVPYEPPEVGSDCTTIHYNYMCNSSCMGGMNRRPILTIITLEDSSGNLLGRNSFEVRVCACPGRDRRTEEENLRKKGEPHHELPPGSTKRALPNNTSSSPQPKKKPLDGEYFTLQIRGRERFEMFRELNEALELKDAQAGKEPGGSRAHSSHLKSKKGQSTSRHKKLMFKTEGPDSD
Outline: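 NCI-H358 cells pre-induced 24 h with 10 ng/ml doxycycline to express N-terminal eGFP-delta133p53alpha, then dosed 24 h at 37C without doxycycline; fixed, Hoechst-stained, GFP intensity by laser scanning cytometry, normalized to DMSO (0%) and 57.5 uM 5-azacytidine (100%).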

[2] = target: Aldehyde dehydrogenase, mitochondrial (Homo sapiens) (UniProt P05091); test: qHTS for Inhibitors of the Aldehyde Dehydrogenase Family (ALDH2) Primary screen (AID 2061308); further: nearly all actives have a fitted effect of over 55% in size
[3] = target: Retinaldehyde dehydrogenase 3 (Homo sapiens) (UniProt P47895); test: qHTS for Inhibitors of the Aldehyde Dehydrogenase Family (ALDH1A3) Primary screen (AID 2061315); further: potency means the concentration at half of the fitted maximal effect

SMILES: CC(=O)N[C@@H](CC(C)C)C(=O)N[C@@H](CCC(=O)O)C(=O)N[C@@H](CCC(=O)O)C(=O)N[C@@H](CC(=O)O)C(=O)Nc1ccc2c(C(F)(F)F)cc(=O)oc2c1 (Ac-LEED-{AFC})
- activation [1]: 2.33%
- Potency [2]: inactive
- Potency [3]: inactive

SMILES: C=C1CCC2C(C(C)(C)O)CCC2(C)CC(O)C(=C)CCC1O (stereo not drawn)
- activation [1]: -12.5%
- Potency [2]: inactive
- Potency [3]: inactive

SMILES: CC(=O)O[C@@H]1C(O)C[C@@]2(C)C(CC[C@@H](C)C23Cc2c(O)cc4c(c2O3)CNC4=O)C1(C)C (stereo partly drawn)
- activation [1]: -14.5%
- Potency [2]: inactive
- Potency [3]: inactive

SMILES: CC(C)=CCc1cc2c(cc1O)OC[C@H]1c3ccc(O)cc3O[C@@H]21
- activation [1]: -3.82%
- Potency [2]: inactive
- Potency [3]: inactive

SMILES: O=C(CCO[C@@H]1O[C@H](CO)[C@@H](O)[C@H](O)[C@H]1O)c1ccc(O)cc1
- activation [1]: -6.87%
- Potency [2]: inactive
- Potency [3]: inactive

SMILES: C/C=C(/C)C(=O)OC1C=C2C3C(C)C(C)C(OC(=O)C(C)C(C)O)CC3(C)CCC2(C)C2(C)CC(OC(C)=O)C3C(C)(C)C(O)C(=O)CC3(C)C12 (stereo not drawn)
- activation [1]: -17%
- Potency [2]: inactive
- Potency [3]: inactive

SMILES: C=C1C(O)CC2C(C(=O)O)=COC(O[C@@H]3O[C@H](COC(=O)/C=C/c4ccc(O)cc4)[C@@H](O)[C@H](O)[C@H]3O)C12 (stereo partly drawn)
- activation [1]: -6.87%
- Potency [2]: inactive
- Potency [3]: inactive

SMILES: C/C(=C/C=C\C=C\Cc1cnco1)[C@@H](O)C(C)(C)C(N)=O
- activation [1]: -11.5%
- Potency [2]: inactive
- Potency [3]: inactive

SMILES: CC1=CC(=O)OC(C)(CC(C)(O)C(=O)O)C1 (stereo not drawn)
- activation [1]: -15.3%
- Potency [2]: inactive
- Potency [3]: inactive

SMILES: CCc1cc(S(=O)(=O)O)c2cc(C(C)C)cccc1-2
- activation [1]: 4.33%
- Potency [2]: inactive
- Potency [3]: inactive

SMILES: O=C(Nc1cccc([N+](=O)[O-])c1)c1cccc(S(=O)(=O)N2CCCCCC2)c1
- activation [1]: 1.67%
- Potency [2]: inactive
- Potency [3]: inactive

SMILES: C[C@]12C=C[C@@]3(CCC4[C@](C)(CO)CCC[C@@]4(C)C3CC1)C2 (stereo partly drawn)
- activation [1]: -5.36%
- Potency [2]: inactive
- Potency [3]: inactive

SMILES: COC1=CC(=O)C[C@@H](C)[C@]12Oc1cc(OC)cc(OC)c1C2=O
- activation [1]: 4.58%
- Potency [2]: inactive
- Potency [3]: inactive

SMILES: C=C1C(OC(C)=O)CCC2(C)CCC(C(C)(C)O)CC12 (stereo not drawn)
- activation [1]: -3.05%
- Potency [2]: inactive
- Potency [3]: inactive

SMILES: CC(=O)OCC1=C[C@H](O)[C@@H]2C(C(=O)O)=CO[C@@H](O[C@@H]3O[C@H](CO)[C@@H](O)[C@H](O)[C@H]3O)[C@H]12
- activation [1]: 0.763%
- Potency [2]: inactive
- Potency [3]: inactive

SMILES: OC[C@H]1O[C@H](O[C@]2(CCl)O[C@H](CCl)[C@@H](O)[C@@H]2O)[C@H](O)[C@@H](O)[C@H]1Cl
- activation [1]: -5.86% and -10%
- Potency [2]: inactive
- Potency [3]: inactive

SMILES: CC(=O)C=C=C1C(C)(C)CC(O)CC1(C)O[C@@H]1O[C@H](CO[C@H]2OC[C@](O)(CO)[C@H]2O)[C@@H](O)[C@H](O)[C@H]1O (stereo partly drawn)
- activation [1]: -14.3%
- Potency [2]: inactive
- Potency [3]: inactive

SMILES: CC(=O)C=C=C1C(C)(C)CC(O[C@@H]2O[C@H](CO)[C@@H](O)[C@H](O)[C@H]2O)CC1(C)O (stereo partly drawn)
- activation [1]: -1.79%
- Potency [2]: inactive
- Potency [3]: inactive

SMILES: COC(=O)C[C@@H]1C(C(=O)O)=CO[C@@H](O[C@@H]2O[C@H](CO)[C@@H](O)[C@H](O)[C@H]2O)/C1=C\COC(=O)/C=C/c1ccc(O)c(OC)c1
- activation [1]: 6.87%
- Potency [2]: inactive
- Potency [3]: inactive

SMILES: COc1ccc2c3ccnc4ccc(=O)n(c2c1)c43
- activation [1]: 17%
- Potency [2]: inactive
- Potency [3]: inactive

SMILES: C/C(=C/CCC(CO)C1CCC2(C)C3CCC4C(C)(C)C(OC5OC(CO)C(O)C(O)C5O)CC(O)C45CC35CCC12C)COC1OC(CO)C(O)C(O)C1O (stereo not drawn)
- activation [1]: -10.7%
- Potency [2]: inactive
- Potency [3]: inactive

SMILES: OCC1OC(Oc2cc(O)cc(/C=C/c3ccc(O)cc3)c2)C(O)C(O)C1O (stereo not drawn)
- activation [1]: -15.3%
- Potency [2]: inactive
- Potency [3]: 3.55 µM (active)

SMILES: CC(C)=CCC/C(C)=C/CC/C(C)=C/COC1OC(COC2OCC(OC3OCC(O)C(O)C3O)C(O)C2O)C(O)C(OC2OC(C)C(OC3OC(C)C(OC4OCC(OC5OC(C)C(O)C(O)C5O)C(O)C4O)C(O)C3O)C(O)C2O)C1O (stereo not drawn)
- activation [1]: 4.58%
- activity change, negative = inhibition [2]: 7.18% [at 11.2 µM]
- activity change, negative = inhibition [3]: -4.87% [at 11.2 µM]

SMILES: CC1(C)CC[C@]2(C(=O)O[C@@H]3O[C@H](CO[C@@H]4O[C@H](CO)[C@@H](O)[C@H](O)[C@H]4O[C@@H]4O[C@H](CO)[C@H](O)[C@H](O)[C@H]4O)[C@@H](O)[C@H](O[C@@H]4O[C@H](CO)[C@@H](O)[C@H](O)[C@H]4O)[C@H]3O)CC[C@]3(C)C(=CCC4[C@@]5(C)CC[C@H](O[C@@H]6OC[C@@H](O)[C@H](O)[C@H]6O)[C@@](C)(C(=O)O)C5CC[C@]43C)[C@@H]2C1 (stereo partly drawn)
- activation [1]: 1.53%
- activity change, negative = inhibition [2]: 6.97% [at 11.2 µM]
- activity change, negative = inhibition [3]: 11.9% [at 11.2 µM]

SMILES: O=C(/C=C/c1ccc(O)cc1)O[C@@H]1C[C@@](O)(C(=O)O)C[C@@H](O)[C@@H]1O
- activation [1]: 3.82%
- Potency [2]: inactive
- Potency [3]: inactive

SMILES: CCC(C)/C=C(C)/C=C/c1cc2c(cn1)C(=O)C(C)(OC(C)=O)C(O)=C2Cl (stereo not drawn)
- activation [1]: -6.11%
- Potency [2]: inactive
- Potency [3]: inactive

SMILES: Cn1ncnc1[C@@H]1c2n[nH]c(=O)c3cc(F)cc(c23)N[C@H]1c1ccc(F)cc1
- activation [1]: -7.14%
- Potency [2]: inactive
- Potency [3]: inactive

SMILES: COc1cc(CCC2=NN=C(NC(=O)c3ccc(N4C[C@@H](C)N[C@@H](C)C4)cc3)C2)cc(OC)c1
- activation [1]: -0.333%
- Potency [2]: inactive
- Potency [3]: inactive

SMILES: C[C@@H]1O[C@@H](O[C@H]2[C@H](O[C@H]3[C@H](O[C@H]4CC[C@@]5(C=O)C(CC[C@]6(C)C5CC=C5C7CC(C)(C)C[C@@H](O)[C@]7(C)CC[C@]56C)C4(C)C)O[C@H](C(=O)O)[C@@H](O)[C@@H]3O)OC[C@@H](O)[C@@H]2O)[C@H](O)[C@H](O)[C@H]1O (stereo partly drawn)
- activation [1]: -8.93%
- Potency [2]: inactive
- Potency [3]: inactive

SMILES: O=C(O)Cc1ccccc1Oc1ccc(Cl)cc1Cl
- activation [1]: -3.35%
- Potency [2]: inactive
- Potency [3]: inactive

SMILES: COc1ccc(CCC(=O)O)c(O[C@@H]2O[C@H](CO)[C@@H](O)[C@H](O)[C@H]2O)c1
- activation [1]: -13.7%
- Potency [2]: inactive
- Potency [3]: inactive

SMILES: CCCC(=O)Nc1cccc(NC(=O)c2ccccc2Br)c1
- activation [1]: -11.7%
- Potency [2]: inactive
- Potency [3]: inactive

SMILES: CCCCn1ccc(N2CCC(c3ccccc3)CC2)c(Cl)c1=O
- activation [1]: -2.33%
- Potency [2]: inactive
- Potency [3]: inactive

SMILES: O=C(CC1C(=O)Nc2ccccc21)OC[C@H]1O[C@@H](OCCc2ccc(O)cc2)[C@H](O)[C@@H](O)[C@@H]1O (stereo partly drawn)
- activation [1]: 0%
- Potency [2]: inactive
- Potency [3]: inactive

SMILES: CC(=O)OC[C@H]1O[C@H](O[C@]2(CO)O[C@H](CO)[C@@H](OC(=O)/C=C/c3ccccc3)[C@@H]2O)[C@H](O)[C@@H](O)[C@@H]1O
- activation [1]: -0.763%
- Potency [2]: inactive
- Potency [3]: inactive

SMILES: C=C(C)C1CC[C@]2(C(=O)O)CC[C@]3(C(=O)O)[C@H](CCC4[C@@]5(C)CC[C@H](O)C(C)(C)C5CC[C@]43C)C12 (stereo partly drawn)
- activation [1]: -12.5%
- Potency [2]: inactive
- Potency [3]: inactive

SMILES: C=CCc1ccc(O[C@@H]2O[C@H](CO)[C@@H](O)[C@H](O)[C@H]2O)c(OC)c1
- activation [1]: -19.6%
- Potency [2]: inactive
- Potency [3]: inactive

SMILES: CSCC[C@H](NC(=O)[C@H](CO)NC(=O)[C@H](CCC(=O)O)NC(C)=O)C(=O)N[C@H](C=O)CC(=O)O (Ac-ESMD-aldehyde)
- activation [1]: 12.3%
- activity change, negative = inhibition [2]: -17.2% [at 11.2 µM]
- activity change, negative = inhibition [3]: -13.4% [at 11.2 µM]

SMILES: CCc1ccc(Cc2ccc3c(c2)[C@]2(OC3)O[C@H](CO)[C@@H](O)[C@H](O)[C@H]2O)cc1
- activation [1]: 7%
- Potency [2]: inactive
- Potency [3]: inactive

SMILES: CCC/C=C/C(=O)O[C@H]1CC(C)(C)CC2[C@]13[C@H](O)O[C@@]21CCC2[C@@]4(C)CC[C@H](O[C@@H]5O[C@H](C(=O)O)[C@@H](O)[C@H](O[C@@H]6O[C@H](CO)[C@H](O)[C@H](O)[C@H]6O[C@@H]6O[C@@H](C)[C@H](O)[C@@H](O)[C@H]6O[C@@H]6OC[C@](O)(CO)[C@H]6O)[C@H]5O[C@@H]5O[C@H](CO)[C@H](O)[C@H](O)[C@H]5O)C(C)(C)C4CC[C@@]2(C)[C@]1(C)C[C@H]3OC(C)=O (stereo partly drawn)
- activation [1]: -4.58%
- activity change, negative = inhibition [2]: 3.01% [at 11.2 µM]
- activity change, negative = inhibition [3]: 13.9% [at 11.2 µM]

SMILES: CC(C)CNCc1ccc(-c2ccccc2S(=O)(=O)N2CCCC2)cc1
- activation [1]: 11.7%
- Potency [2]: inactive
- Potency [3]: inactive

SMILES: CC1(C)CCC[C@@]2(C)C1[C@H](OC(=O)/C=C/C=C/C(=O)O)C=C1COC(=O)[C@@]12O (stereo partly drawn)
- activation [1]: -13%
- Potency [2]: inactive
- Potency [3]: inactive

SMILES: CC(C)C(C#N)O[C@@H]1O[C@H](CO[C@@H]2OC[C@](O)(CO)[C@H]2O)[C@@H](O)[C@H](O)[C@H]1O (stereo partly drawn)
- activation [1]: 6.87%
- Potency [2]: inactive
- Potency [3]: inactive

SMILES: CC(C)C(=O)O[C@@H]1[C@@H](O)[C@@H](O[C@H]2O[C@H](CO)[C@@H](O)[C@H](O)[C@H]2O)O[C@H](CO)[C@H]1O
- activation [1]: 3.82%
- Potency [2]: inactive
- Potency [3]: inactive

SMILES: CO[C@H]1O[C@@H]2O[C@@]3(C)CCC4[C@H](C)CCC([C@H]1C)[C@]42OO3 (stereo partly drawn)
- activation [1]: 11.7%
- Potency [2]: inactive
- Potency [3]: inactive

SMILES: CC1(C)CC[C@]2(C(=O)O[C@@H]3O[C@H](CO)[C@@H](O)[C@H](O)[C@H]3O)CC[C@]3(C)C(=CCC4[C@@]5(C)C[C@H](O)[C@H](O[C@@H]6O[C@H](C(=O)O)[C@@H](O)[C@H](O)[C@H]6O)[C@@](C)(CO)C5CC[C@]43C)C2C1 (stereo partly drawn)
- activation [1]: -11.6%
- activity change, negative = inhibition [2]: 12.5% [at 11.2 µM]
- activity change, negative = inhibition [3]: 11% [at 11.2 µM]
